Measured values as given in PubChem BioAssay (NCATS).
Values joined by “and” are separate entries in the source; they are usually repeats but may differ in a detail not shown here. Equal values may be shown once. Records with an inconclusive call do not appear. More than one record can exist for a structure, and the calls need not agree. Active and inactive are the calls of the source. Calls come from the whole dose curve; as a rule, active = well fitted inhibition curve with a large enough effect; inconclusive = small, poorly fitted or top-dose-only effect; inactive = flat fitted curve, though single readings scatter.

Test system: HEK293
Assay: Cytotoxic Profiling of Annotated Libraries Using Quantitative High-Throughput Screening (AID 1296008); note: nearly all actives have a fitted effect of over 60% in size
Details: Five cell lines viability, CellTiter-Glo ATP luminescence, 48-72 h; max response: stronger effect = lower value
Source text: Cell-based phenotypic screening is a commonly used approach to discover biological pathways, novel drug targets, chemical probes and high-quality hit-to-lead molecules. Many hits identified from high-throughput screening campaign are ruled out through a series of follow-up potency, selectivity/specificity, and cytotoxicity assays. Prioritization of molecules with little or no cytotoxicity for a more in-depth downstream evaluation influence the future direction of projects, so cytotoxicity profiling of the screening libraries at early stage is essential for increasing the likelihood of candidate success. […] For the annotated library, we also examined the primary targets and mechanistic pathways regularly associated with cell death. To our knowledge, this is the first study to use high-throughput screening to profile large libraries for cytotoxicity assessment in both normal and cancer cell lines. In summary, the results generated here constitutes a valuable resource for the scientific community and provides insight on identifying cytotoxic compounds with particular mechanisms of action, and prioritizing compounds with suitable cytotoxicity profile for further evaluation.
A pintool (Kalypsys) was used to transfer 23 nL of compound solution to the 1536-well assay plates. After 48 or 72 hr incubation at 37 degree Celsius, 5% CO2 and 95% humidity, 2.5 uL of CellTiter-Glo (Promega) was dispensed into each well using a dispenser (Aspect Automation, St. Paul, MN) with solenoid valves (Lee Valves, Westbrook CT). Plates were left at room temperature for 10 min before imaging the ATP-coupled luminescence using a ViewLux microplate imager (PerkinElmer, Waltham, MA).
% is set by controls: 0 for no effect and ±100 for the full control effect; potency is the fitted concentration of half-maximal effect.

Compound	Potency	max response	outcome
CCN(CC)CCCCNc1nc2cc(Cl)c(Cl)cc2nc1-c1ccc(-c2cccs2)s1	29.6 µM (active)	–	–
COC(=O)[C@H](c1ccccc1Cl)N1CCc2sccc2C1	–	3.92% (inactive)	–
N=C1SC(=Cc2ccc(-c3ccc4c(c3)C(=O)NC4=O)o2)C(=O)N1c1ccc(Br)cc1	–	1.89% (inactive)	–
COc1ccc2ccc(=O)oc2c1CC=C(C)C	–	-5% (inactive)	–
COc1ccc(-c2ccc3ncc4c(c3c2)n(-c2ccc(N3CCNCC3)c(C(F)(F)F)c2)c(=O)n4C)cn1	0.0092 µM (active)	-112% (inactive)	–
CC[C@@H]([C@H](C)O)n1ncn(-c2ccc(N3CCN(c4ccc(OCC5CO[C@@](Cn6cncn6)(c6ccc(F)cc6F)C5)cc4)CC3)cc2)c1=O (stereo not given in full)	14.8 µM (active)	–	–
Cc1cnc(Nc2cccc(CN3CCOCC3)c2)nc1Nc1cccc(S(=O)(=O)NC(C)(C)C)c1	–	–	inactive
CC(C)n1c(C=C[C@H](O)C[C@H](O)CC(=O)O)c(-c2ccc(F)cc2)c2ccccc21	14.8 µM (active)	–	–
CC(=O)N1CCN(c2ccc(OCc3nn(C)c(C)c3-c3cccc4c(CCCOc5cc(C)c(Cl)c(C)c5)c(C(=O)O)n(Cc5cccnc5)c34)cc2)CC1	–	–	inactive; activator
C=CC[N+]1([C@H]2C[C@H]3[C@@H]4CC[C@H]5C[C@H](O)[C@@H](N6CCOCC6)C[C@]5(C)[C@@H]4CC[C@]3(C)[C@H]2OC(C)=O)CCCC1	–	-1.88% (inactive)	–
COc1nccc(-c2c(-c3ccc(F)cc3)ncn2C2CCNCC2)n1	3.32 µM (active)	-20% (inactive)	–
Nc1ccn([C@@H]2O[C@H](CO)[C@@H](O)[C@H]2O)c(=O)n1	–	-76.5% (inactive)	–
CC(C)[C@H](O)C(=O)N[C@@H](C)C(=O)N[C@@H]1C(=O)N(C)CCc2ccccc21	–	-11.6% (inactive)	–
Nc1ccc(-c2ccc3ncc4ccc(=O)n(-c5cccc(C(F)(F)F)c5)c4c3c2)cn1	0.0132 µM (active)	–	–
CC1(C)CC(=O)c2c(C(F)(F)F)nn(-c3ccc(C(N)=O)c(NC4CCC(O)CC4)c3)c2C1 (stereo not given)	52.6 nM (active) and 58 nM (active)	–	–
CC(=O)NCCC(=O)N[C@@H](CCC(N)=O)C(=O)N[C@@H](CO)C(=O)N[C@@H](CCC(N)=O)C(=O)N[C@@H](CCC(N)=O)C(=O)N[C@H](C(=O)N[C@@H](Cc1ccccc1)C(=O)N[C@]1(C)CCCCCCC=CCCC[C@@](C)(C(=O)N[C@@H](CCC(N)=O)C(=O)N[C@@H](CC(N)=O)C(N)=O)NC(=O)[C@H](CC(C)C)NC(=O)[C@H](CC(C)C)NC(=O)[C@@H](CCCNC(=N)N)NC(=O)[C@H](Cc2c[nH]c3ccccc23)NC(=O)[C@H](CC(C)C)NC(=O)[C@H](CC(N)=O)NC1=O)[C@H](C)O	–	-2.69% (inactive)	–
Cc1ccc(NC(=O)c2ccc(CN3CCN(C)CC3)cc2)cc1Nc1nc(-c2cccnc2)cs1	8.33 µM (active)	–	–
COc1c(C)cnc(Cn2cnc3c(Cl)nc(N)nc32)c1C	0.132 µM (active)	–	–
CC1(COc2ccc3c(c2)ncn3-c2ccc3cccc(N4CCC(N)CC4)c3n2)COC1	7.43 µM (active) and 8.2 µM (active)	–	–

Compound	Potency	max response	outcome
CC(=O)Nc1cccc(-n2c(=O)n(C3CC3)c(=O)c3c(Nc4ccc(I)cc4F)n(C)c(=O)c(C)c32)c1	11.8 µM (active)	–	–
CCn1c(-c2nonc2N)nc2cncc(CNC3CCNCC3)c21	10.5 µM (active) and 2.31 µM (active)	–	–
C[C@H](c1ccc(F)cc1CCCC(=O)O)N(c1cc(F)ccc1F)S(=O)(=O)c1ccc(Cl)cc1	–	-10.5% (inactive)	inactive
O=C(O)CCC=CCC[C@@H]1[C@H](N2CCCCC2)[C@@H](O)C[C@@H]1OCc1ccc(-c2ccccc2)cc1	–	-1.41% (inactive)	–
Cc1ccc(S(=O)(=O)Nc2nc3ccccc3nc2Nc2ccc3nsnc3c2)cc1	–	4.32% (inactive)	–
CC(O)=C(C#N)C(=O)Nc1ccc(C(F)(F)F)cc1	11.8 µM (active)	–	–
C[C@@H](O)[C@H]1C(=O)N2C(C(=O)OCOC(=O)C(C)(C)C)=C(SC3CN(C4=NCCS4)C3)[C@H](C)[C@H]12	–	–	inactive
CC1CNc2c(cccc2S(=O)(=O)N[C@@H](CCCN=C(N)N)C(=O)N2CC[C@@H](C)C[C@@H]2C(=O)O)C1 (stereo not given in full)	–	–	inactive
CCNC(=O)CCCC=CC[C@@H]1[C@H](C=CC(O)CCc2ccccc2)[C@@H](O)C[C@@H]1O (stereo not given in full)	–	-24.5% (inactive)	–
CCNC(=O)c1noc(-c2cc(C(C)C)c(O)cc2O)c1-c1ccc(CN2CCOCC2)cc1	46.9 nM (active) and 9.2 nM (active)	–	–
CCC[C@@H](NC(=O)[C@@H]1[C@H]2CCC[C@@H]2CN1C(=O)[C@@H](NC(=O)[C@@H](NC(=O)c1cnccn1)C1CCCCC1)C(C)(C)C)C(=O)C(=O)NC1CC1	–	-0.244% (inactive)	–
OC[C@H]1O[C@@H](OCCc2ccc(O)cc2)[C@H](O)[C@@H](O)[C@H]1O	–	0.731% (inactive)	–
Nc1nc(Cl)nc2c1ncn2[C@@H]1O[C@H](CO)[C@@H](O)[C@H]1F	0.469 µM (active)	–	–
Fc1ccc(CNc2ncnc3ccc(F)cc23)cc1	6.51 µM (active)	–	–
CNC1CCC(N(Cc2cccc(-c3ccncc3)c2)C(=O)c2sc3ccccc3c2Cl)CC1 (stereo not given)	8.33 µM (active) and 7.31 µM (active)	–	–
Cc1nc(C(=O)NCC(=O)O)c(O)c2ccc(Oc3ccccc3)cc12	–	-3.39% (inactive) and -0.739% (inactive)	–
CN(C)CCN(Cc1ccc(Cl)cc1)c1ccccn1	–	-16.3% (inactive)	–
CNC(=O)[C@H](CC1=CN=C2C=CCC=C12)NC(=O)[C@@H](CC(=O)NO)CC(C)C	–	4.44% (inactive)	–
